High-throughput results deposited in PubChem by National Center for Advancing Translational Sciences (NCATS).
IMPase Li inh: qHTS Assay for Identifying the Cell-Membrane Permeable IMPase Inhibitors: Potentiation with Lithium | CHO-M1 cells, IP1 TR-FRET (IP-One), carbachol + lithium | Potency, µM (top dose mostly 59.4 µM), for the others: at the highest dose activity, negative = IMPase inhibition, usual class: inhibitors | 0.35% of 210,000 active;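 further: IP1 builds up when IMPase is blocked and the TR-FRET signal falls; potency means the concentration at half of the fitted maximal effect; plate controls were basal vehicle for no effect and high inhibitor control for full effect; nearly all actives have a fitted effect of over 50% in size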
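Lithium-sensitised IP1 accumulation assay; M1-expressing CHO cells treated 30 min at 37C with compound. Competitive antibody detection by time-resolved FRET followed a 10 min room-temperature lysis step.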
ALDH1A1 block: qHTS Assay for Inhibitors of Aldehyde Dehydrogenase 1 (ALDH1A1); Aldehyde dehydrogenase 1A1 (Homo sapiens), P00352; Purified ALDH1A1, NADH fluorescence, propionaldehyde substrate; Potency, µM (highest dose often 75.3 µM), without a hit: top-dose activity, negative = inhibition, most hits filed as inhibitors; 7.3% of 220,000 active; active means well fitted inhibition curve with a large enough effect, not every such curve was filed as active; inconclusive means small, poorly fitted or top-dose-only effect, or another doubt; inactive means no such curve, though single readings can be large or run the other way;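 further: potency means the concentration at half of the fitted maximal effect; plate controls were no enzyme wells and a reference inhibitor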
Target sequence (P00352 whole entry, looked up): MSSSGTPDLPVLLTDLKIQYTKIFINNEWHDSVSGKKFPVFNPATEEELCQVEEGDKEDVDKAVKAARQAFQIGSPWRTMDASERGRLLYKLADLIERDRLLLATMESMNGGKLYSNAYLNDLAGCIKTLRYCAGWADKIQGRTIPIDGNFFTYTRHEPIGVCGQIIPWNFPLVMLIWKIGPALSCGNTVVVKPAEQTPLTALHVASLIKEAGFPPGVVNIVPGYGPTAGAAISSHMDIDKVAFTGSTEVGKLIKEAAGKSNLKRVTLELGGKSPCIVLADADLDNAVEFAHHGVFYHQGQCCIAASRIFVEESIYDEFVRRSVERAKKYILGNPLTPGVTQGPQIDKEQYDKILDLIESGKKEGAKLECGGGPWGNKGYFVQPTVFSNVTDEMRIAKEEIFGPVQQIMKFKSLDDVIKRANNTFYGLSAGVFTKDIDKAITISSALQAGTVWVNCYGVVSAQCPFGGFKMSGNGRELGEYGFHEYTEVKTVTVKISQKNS
ALOX12 inhib: qHTS Assay for Inhibitors of 12-hLO (12-human lipoxygenase); Polyunsaturated fatty acid lipoxygenase ALOX12 (Homo sapiens), P18054; purified 12-hLO, xylenol orange hydroperoxide absorbance; Potency, µM (highest dose often 57.1 µM), for the others: at the highest dose activity change, negative = inhibition, actives largely listed as inhibitors; 0.12% of 150,000 active; further: potency means the concentration at half of the fitted maximal effect; nearly all actives have a fitted effect of over 55% in size
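Xylenol orange chromogenic assay: hydroperoxide from 12hLO oxidises Fe(II), giving red-shifted Fe(III)-XO absorbance. Conditions: 150 nM enzyme, 40 uM arachidonic acid, 25 mM Hepes pH 7.0, 0.01% Triton X-100, 30 min, room temperature.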
IMPase inh: qHTS Assay for Identifying the Cell-Membrane Permeable IMPase Inhibitors | 120,000 tested, under 10 active | CHO-M1 cells, IP1 accumulation, HTRF TR-FRET ratio | Inositol monophosphatase 1 (Rattus norvegicus), P97697 | AID 901, 2007 | inhibition (IP1 accumulation), % at 46.1 µM; active means well fitted curve in the direction sought with a large enough effect in the signal ratio, not every such curve was filed as active; inconclusive means small, poorly fitted or top-dose-only effect, or a change in a side signal; inactive means no such curve, though single readings can be large or run the other way; the % refers to the signal ratio;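 further: cells stimulated with carbachol in lithium chloride buffer; plate controls were DMSO basal wells for no effect and reference inhibitor wells for full effect; higher means more IMPase inhibition seen as more IP1 and lower FRET ratio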
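The IP-One HTRF competitive assay in carbachol-stimulated CHO-M1 cells quantifies cellular IP1. Compounds spanned up to 46 uM final, and activity is expressed as AC50 from concentration-response fits of the ratio and donor data.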
PNC assembly inh: High Content Assay for Compounds that inhibit the Assembly of the Perinucleolar Compartment; AID 2417, 2010; 3.1% of 140,000 active; activity change (PNC), negative = inhibition, % at 10 µM; PC3M PTB-GFP, PNC prevalence imaging, 16 h; active compounds read low;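 active means readout at or below -70, meaning at least 70% loss of cells showing the perinucleolar compartment, a nuclear body marking cancer cells; inconclusive means readout between -30 and a set limit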;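 further: plate controls were DMSO wells for no effect and camptothecin positive control wells for full effect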
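Compounds are pinned in duplicate onto adhered PC3M cells stably expressing GFP-tagged PTB and incubated 16 h at 37 C. Cells are then fixed, nuclei stained with Hoechst, and PNC-positive cells counted.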
HPGD inh: qHTS Assay for Inhibitors of HPGD (15-Hydroxyprostaglandin Dehydrogenase); 15-hydroxyprostaglandin dehydrogenase [NAD(+)] (Homo sapiens), P15428; purified HPGD, NADH fluorescence kinetic, PGE2 substrate; Potency, µM, for inactives: at the highest dose activity change, negative = inhibition, usual class: inhibitors; 4.3% of 150,000 active; AID 894, 2007; active means well fitted inhibition curve with a large enough effect, not every such curve was filed as active; inconclusive means small, poorly fitted or top-dose-only effect, or another doubt; inactive means no such curve, though single readings can be large or run the other way; further: potency means the concentration at half of the fitted maximal effect
Target sequence (P15428 whole entry, looked up): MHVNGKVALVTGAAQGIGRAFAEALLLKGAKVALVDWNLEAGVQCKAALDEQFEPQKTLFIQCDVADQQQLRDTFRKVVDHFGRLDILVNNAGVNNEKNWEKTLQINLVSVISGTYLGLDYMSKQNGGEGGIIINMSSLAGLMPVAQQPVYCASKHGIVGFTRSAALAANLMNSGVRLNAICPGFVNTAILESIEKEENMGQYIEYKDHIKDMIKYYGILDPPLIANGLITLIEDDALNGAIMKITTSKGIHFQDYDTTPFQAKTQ
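NADH formation kinetics: reaction with 30 uM PGE2 and 1 mM NAD+ (final), 20 nM enzyme, Tris-HCl pH 8 with Tween 20, after 15 min compound preincubation at room temperature. Fluorescence change, last versus first of five reads.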
Starred values were filed as active, the others as inactive; ? = inconclusive; . = no result shown; ! = not active in a repeat; [ ] = dose if it differs, or a comment. In the library only some 11% were active in any assay of this set; here they are far more common. Unless noted, the call rests on the fitted dose curve; in most records, active means well fitted curve in the direction sought with a large enough effect; inconclusive means small, poorly fitted or top-dose-only effect, or another doubt; inactive means no such curve, though single readings can be large; an effect the other way counts as inactive or inconclusive. Unless noted, on the % scale 0 is the no-effect control and ±100 the full control effect.

SMILES	IMPase Li inh	ALDH1A1 block	ALOX12 inhib	IMPase inh	PNC assembly inh	HPGD inh
N#C/C(=C\c1c[nH]c2ccccc12)c1nnc2n1CCCCC2	-4%	-14%	-3%	-3	2	13µM*
COc1cccc(Cn2c(=O)c(-c3cccs3)nc3cnc(OCc4ccccc4)nc32)c1	-1%	?	.	.	.	.
CC(=O)N[C@@H](Cc1ccc(O)cc1)C(=O)O	8%	-1%	-5%[0.00818 µM]	.	.	1%
CC1CCC(C(=O)O)NC1c1cccc(N2CCOCC2)c1 (stereo not drawn)	.	-3%[13.5 µM]	.	.	.	.
CCc1ccc(NC(=O)CSc2nc(C)c(C(=O)Nc3ccc(Cl)cc3)c(-c3ccc(OC)cc3)c2C#N)cc1	.	.	.	-4	.	.
S=C(NCc1ccccc1)NC1CCCCC1	11%	-2%	.	.	.	.
CN1CCN(c2ncc3nc(CCc4ccccc4)c(=O)n(CCC#N)c3n2)CC1	5%	?	8%	.	.	?
CCCCOc1cc(C(=O)NCCN(CC)CC)c2ccccc2n1	-3%	1%	-7%	3[20.6 µM]	-115*!	-26%
CC(CN1CCCCC1)C(=O)NN (stereo not drawn)	-3%	10%	.	.	.	.
NC(=O)C1(NC(=O)[C@@H]2CC3(CC(c4cccc(NC(=O)[C@@H]5CCC(=O)N5)c4)=NO3)CN2C(=O)c2cnccn2)CC1 (stereo partly drawn)	-10%[38.3 µM]	22µM*	16%	9	-2	-13%
COc1cc(OC)c2c(c1)OC(c1ccccc1)CC2=O (stereo not drawn)	7%	?	-6%	5	.	?
CCOC(=O)c1ccc(NC(=O)Cn2cc(C(=O)C3CC3)c3ccccc32)cc1	.	.	.	3	.	.
CC1=C(C(=O)Nc2ccc([N+](=O)[O-])cc2)C(c2cccc(C(F)(F)F)c2)NC(=S)N1c1ccccc1 (stereo not drawn)	17%[38.3 µM]	14µM*	22µM*	-3	30	-18%
NC(=O)/C=C/C(=O)Nc1ccc(Cl)cc1	-5%	2.2µM*	.	.	.	.
N#Cc1cccc(NC(=O)N2CCC(c3nc4c(nnn4Cc4cccc(Cl)c4)c(=O)[nH]3)CC2)c1	-3%[38.3 µM]	-2%	-3%	4	16	10µM*
CCOC(=O)c1ccc(N/C=C\C(=O)c2cccc(OC)c2)cc1	-5%	?	-2%	.	19	-15%
COc1ncc2nc(-c3ccc(F)cc3)c(=O)n(Cc3ccc(F)cc3)c2n1	8%	?	.	.	.	.
CSc1nnc(NC(=O)c2ccc(C)c(S(=O)(=O)N3CCOCC3)c2)s1	8%[38.3 µM]	?	1%	3	?	20µM*
NC[C@@H](O)CSCc1ccc(Cl)cc1	-7%	5%[13.5 µM]	-8%[11.4 µM]	.	.	-5%
CCC(C)N1C(=O)S/C(=C/c2ccc(N3CCOCC3)cc2C)C1=O (stereo not drawn)	-4%	10µM*	-11%	.	13	-2%
NS(=O)(=O)c1ccc(NC(=O)COC(=O)COc2cccc(C(F)(F)F)c2)cc1	.	4%	.	.	.	.
CN(C)/C=C/C(=O)c1cnc(-c2cccc(Cl)c2)s1	-2%	?	.	.	.	.
CCn1c(CNC(=O)Cc2ccc(OC)cc2)nnc1SCCOc1ccccc1	-3%[38.3 µM]	-1%	-1%	1	-12	-4%
COc1ccc2cc(CN(CC3CCCO3)S(=O)(=O)c3ccc(C(C)=O)cc3)c(=O)[nH]c2c1 (stereo not drawn)	-13%[38.3 µM]	?	-5%	-9	30	-12%
CC(C)C1CCC(C(=O)NC(Cc2ccccc2)C(=O)O)CC1 (stereo not drawn)	4%	-2%	2%	.	.	-3%
SMILES	IMPase Li inh	ALDH1A1 block	ALOX12 inhib	IMPase inh	PNC assembly inh	HPGD inh
COC(=O)C1=C(C)NC(=S)NC1c1ccc(-c2ccccc2C(=O)OC)o1 (stereo not drawn)	6%	16µM*	.	.	.	.
COc1c(Cl)ccc(Cl)c1C(=O)O	3%	?	-4%	.	.	-23%
CCC(CC)C(=O)Nc1ccc([N+](=O)[O-])cn1	-2%	-2%	.	.	.	.
C=C(C(=O)OCC)C(=O)c1ccccc1	8%	14µM*	.	.	.	-8%
S=c1nc(-c2ccccc2)c(-c2ccccc2)n[nH]1	.	0.32µM*	.	.	.	.
CC(=O)c1noc(C)c1C(=O)Nc1nccs1	37%[38.3 µM]	-7%	-2%	1	-93*	1%
Cc1cccc(OCc2n[nH]c(=S)o2)c1C	0%	18µM*	.	.	.	.
C#CCCCO/N=C1/C[C@@H](O)[C@@H](O)[C@@H]2[C@H]3C(=O)N(c4ccc(F)cc4F)C(=O)[C@@H]3CC[C@@H]12	.	5%[13.5 µM]	.	.	.	.
COc1ccc(NC(=O)CC2C(=O)N(C)C(=S)N2CCc2ccccc2F)cc1 (stereo not drawn)	3%	4µM*	.	.	.	.
COC(=O)c1ccc(COC(=O)C(CCS(C)(=O)=O)N2C(=O)c3ccccc3C2=O)cc1 (stereo not drawn)	13%	-14%	1%	?	-104*	-18%
COc1ccc(OC)c(/C(C)=N/Nc2ccc(C(=O)O)cc2)c1	2%	-13%	.	.	.	.
O=C(CSc1nc2ccccc2[nH]1)N1CCN(C(=O)c2ccco2)CC1	-1%	?	-1%	.	11	-5%
CC(C)=C(NC(=O)c1ccccc1)C(=O)NCc1ccccc1	2%	4%	.	.	.	.
Cc1nnc(SCC(=O)NNC(=O)c2ccccc2)n1-c1ccccc1	-8%	0%	2%	.	-84*	-4%
COc1ccc(C(=O)CCN2CCN(c3ccccc3OC)CC2)cc1	16%	0.14µM*	.	.	.	.
CC(C)CCCC(C)C1CCC2C3CC=C4CC(O)CCC4(C)C3CCC12C (stereo not drawn)	2%	9%	-4%	1	.	0%
CCn1c(O)c(N=NC(=O)CNc2cccc(C)c2)c2ccccc21	7%	28µM*	1%	.	?	-11%
CN1CC(=O)N(CC(=O)Nc2cccc(S(=O)(=O)N3CCOCC3)c2)C1=O	0%	-5%	.	.	.	.
CCOC(=O)COn1c(=O)c(-c2ccc(OC)c(OC)c2)[n+]([O-])c2ccccc21	3%	35µM*	-10%	6	338	-25%
CCCCCSc1nnc2c(n1)OC(c1ccc(C)s1)N(C(C)=O)c1ccccc1-2 (stereo not drawn)	.	.	.	12	.	.
CC(C)Oc1cccc(C(=O)NC(=S)Nc2cccc(C(F)(F)F)c2)c1	9%[38.3 µM]	18µM*	?	0	-12	-22%
COc1ccc(CCNC(=O)c2ccc3nc(-c4ccco4)c(-c4ccco4)nc3c2)cc1OC	28%[38.3 µM]	0.32µM*	-24%	?	18	?
Cc1ccc(NC(=O)C2C3/C=C\CCCCC32)cc1 (stereo not drawn)	1%	2%	-4%	-3	-81*	-2%
COc1ccc(-c2nc(-c3ccccc3)c(Nc3ccc4ccccc4c3)o2)cc1	14%	?	0%	.	.	-8%
Cc1cc(C)cc(C(=O)OCC(=O)Nc2cccc(S(=O)(=O)NC3=NCCCCC3)c2)c1	4%	0%	-4%	.	-96*	-8%
